# Assay outcomes deposited in PubChem BioAssay by Sanford-Burnham Center for Chemical Genomics.
# CYP2C9 activ = activators of human CYP2C9; activation factor at 5 µM; P11712; 96,000 compounds, 1.4% hits; recombinant CYP2C9, luciferin-H conversion, luminescence; hits give high values; factor 1 = untreated enzyme, 0 = blocked;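 active means activation factor of 2 or more for CYP2C9 at a 5 µM dose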;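 further: 0 = sulfaphenazole-blocked wells and 1 = vehicle-only wells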
# Target sequence (P11712 whole entry, looked up): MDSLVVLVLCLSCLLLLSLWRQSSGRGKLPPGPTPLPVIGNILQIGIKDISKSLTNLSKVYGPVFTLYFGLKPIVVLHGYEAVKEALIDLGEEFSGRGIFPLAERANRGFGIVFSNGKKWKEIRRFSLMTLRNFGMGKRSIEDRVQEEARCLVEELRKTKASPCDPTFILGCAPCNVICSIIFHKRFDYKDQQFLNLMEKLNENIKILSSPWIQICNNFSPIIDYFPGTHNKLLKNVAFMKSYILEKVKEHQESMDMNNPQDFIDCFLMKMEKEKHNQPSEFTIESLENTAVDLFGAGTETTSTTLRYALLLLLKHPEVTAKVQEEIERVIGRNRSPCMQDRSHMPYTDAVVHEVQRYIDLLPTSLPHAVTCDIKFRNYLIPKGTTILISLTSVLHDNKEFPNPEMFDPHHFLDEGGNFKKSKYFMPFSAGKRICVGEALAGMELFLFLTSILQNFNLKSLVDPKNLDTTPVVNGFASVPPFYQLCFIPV
# PLAP activator = human PLAP activation. P05187. purified PLAP enzyme, luminescent substrate read-out; hits give high values. activation fold at 20 µM. 96,000 compounds, 1.2% hits; in the data active means activation fold above about 2
# CYP2C9 inh = human CYP2C9 inhibition; inhibition, % at 5 µM; 96,000 compounds, 20% hits; CYP2C9 Supersomes, luciferin-H conversion, luminescence; P11712;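 active means blocking of liver enzyme CYP2C9 beyond about 50% at 5 µM, limit read from the data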
# CYP2C19 inhib = inhibitors of human CYP2C19. 96,000 compounds, 21% hits. CYP2C19 Supersomes, luciferin-H EGE luminescence, 30 min. P33261. inhibition, % at 5 µM. AID 778;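 active means CYP2C19 inhibition above a set limit at 5 µM in the primary screen, cut at about 50% in these data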;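 further: plate controls were negative control wells for no effect and 2.5 mM tranylcypromine positive control for full effect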
# CYP2C19 act = activators of human cytochrome P450 2C19; P33261; recombinant CYP2C19, luciferin-H EGE luminescence; hits give high values; 0 = fully inhibited enzyme, 1 = untreated enzyme; activation factor at 5 µM; 96,000 tested, under 10 active; AID 1025;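 active means activation factor of at least 2 at 5 µM in the primary screen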;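 further: 0 = wells with 2.5 mM tranylcypromine and 1 = vehicle-only wells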
# The depositor's hits bear a star; . = no result given. Shown are actives, neighbours in structure and some others; about 31% of the full set was active somewhere.
SMILES,CYP2C9 activ,PLAP activator,CYP2C9 inh,CYP2C19 inhib,CYP2C19 act
COc1ccc(Cl)cc1N/C(N)=N/c1nc(CSc2ccc(C)cc2)cc(=O)[nH]1,0.2,2.6*,76.3*,52.1*,0.5
Cc1cc(NC(=O)c2cc3n(n2)C(C(F)(F)F)CC(c2ccco2)N3)no1 (stereo unspecified),0.5,0.8,51.1*,13.3,0.9
Cc1ccccc1-n1nc(C)c2cc(C(=O)N3CCN(S(=O)(=O)c4ccccc4)CC3)sc21,1.1,1.2,-9.1,-8.4,1.1
Cc1cc(C)cc(C(=O)NCCn2cc(SCC(=O)N3CCOCC3)c3ccccc32)c1,1.3,1.7,-32.2,22.5,0.8
Cc1ccc(N(CN2C(=O)NC(C)(C)C2=O)CN2C(=O)NC(C)(C)C2=O)cc1,1,1,-2.7,51.3*,0.5
CCOC(=O)c1c(C)oc2ccc(OCc3cc(C(=O)OC)oc3C)cc12,0.1,1.8,86.1*,64.1*,0.4
C=C(C)C(C)(C#CCN1CCCC1)OC(C)=O (stereo unspecified),1.1,1.1,-9.1,-4.6,1
Fc1cccc2sc(N3CCCCC3)nc12,0.9,0.9,7.5,60.4*,0.4
Cc1ccc(NC(=O)c2ccc(CNS(=O)(=O)c3cccc(C(F)(F)F)c3)cc2)cc1,1,0.8,2.7,1.7,1
CCc1cc2ccc(C)cc2nc1SCC(=O)N1CCN(C(=O)c2ccco2)CC1,0.1,1.7,93.6*,65.4*,0.3
O=C(COc1ccccc1)N1CCN(c2nnc(-c3ccccc3)c3ccccc23)CC1,0.3,1.2,74.2*,74.3*,0.3
CCCOC(=O)c1ccc(Oc2cn[nH]c2-c2ccc(OC)cc2O)cc1,0,2.9*,99.1*,96.6*,0
Cc1ccc(S(=O)(=O)c2cc(C#N)c(=O)[nH]c2N)cc1,0.8,1.1,22.7,-4.9,1
CCC(CO)NCCNC(CC)CO (stereo unspecified),1.1,1.1,-9.5,-9.8,1.1
Cc1ccccc1NC(=O)c1cccc(OCc2c(C)noc2C)c1,0.8,0.8,20.4,24.4,0.8
O=C(CC(O)(c1ccccc1)C(F)(F)F)c1cccs1 (stereo unspecified),0.8,0.8,21.6,44.3,0.6
Cc1ccc(-c2nc(CS(=O)(=O)CC(=O)NC3CCCCC3C)c(C)o2)cc1 (stereo unspecified),0.7,1,27.0,21.8,0.8
CCOC(=O)N1CCN(C(=O)c2ccccc2Oc2ccccc2)CC1,0.1,1.3,94.4*,42.4,0.6
Cc1ccsc1/C=N/NC(=O)CSCc1ccc(Cl)cc1,0.8,1,22.4,51.4*,0.5
Cc1ccc2oc3c(c(=O)c2c1)C(c1cccc(Cl)c1)N(CCCN1CCOCC1)C3=O (stereo unspecified),0.9,1.4,13.8,2.7,1
O=C(Nc1ncc(Cl)cn1)c1cccs1,1,1.1,0.2,22.7,0.8
Cc1ccc(NC(=O)CN2C(=O)S/C(=C\c3cccn3-c3cccc(C(=O)O)c3)C2=O)c(C)c1,0.6,1.6,41.8,11.1,0.9
Cc1ccc(/C(COc2ccccc2O)=N\O)cc1,0.6,0.9,40.7,76.0*,0.2
CCC(CC)C(=O)Nc1nc(-c2ccc3c(c2)CCN3C(=O)C2CC2)c(C)s1,0.2,1.3,80.8*,32.9,0.7
CCc1nc2ccccc2c(C(=O)OC2CCOC2=O)c1C (stereo unspecified),1.1,1.4,-5.4,51.9*,0.5
SMILES,CYP2C9 activ,PLAP activator,CYP2C9 inh,CYP2C19 inhib,CYP2C19 act
Clc1ccc(C2=CSC3=NCCN23)cc1Cl,0.7,0.7,25.6,71.3*,0.3
CCC1=NN(C(=O)CCc2ccccc2)C(O)(C(F)(F)F)C1 (stereo unspecified),0.5,0.9,48.1,67.0*,0.3
CCCOc1ccccc1N/C(=N/c1nc(C)cc(C)n1)NC(=O)COc1ccc(OC)cc1,0.1,2.4*,92.4*,89.8*,0.1
O=C1C2CCCN2C(c2ccccc2F)N1c1ccc(F)cc1 (stereo unspecified),0.8,1.6,16.3,23.1,0.8
Cc1ccccc1NC(=S)NCCC(c1ccccc1)c1ccccc1,0.4,1,63.6*,62.9*,0.4
COc1ccc(C(=O)Nc2cc3c(cc2C#N)OCO3)cc1S(=O)(=O)N1CCN(C)CC1,0.9,0.8,11.9,3.9,1
O=C(NCc1cn2ccsc2n1)c1cccs1,1,0.8,0.7,-3.7,1
Cc1ccc2nc(-c3ccc4c(c3)OCCO4)cc(C(=O)O)c2c1,0.2,1,81.1*,28.1,0.7
O=C(NCc1ccncc1)c1cccc(Cn2cc(Br)cn2)c1,0.1,1,89.9*,88.3*,0.1
COc1ccc(CS(=O)(=O)/C(Cl)=C(/Cl)C(=O)Nc2ccc(OC)nc2)cc1,0.3,0.8,68.3*,45.0,0.6
CCN(CC)c1ccc(NC(=O)Nc2ccccc2C(F)(F)F)cc1,1,0.9,1.8,16.6,0.8
O=C(c1ccccc1)N1CCCCC(S(=O)(=O)c2ccccc2)C1=O (stereo unspecified),0.6,1.1,41.9,33.3,0.7
COc1ccc(/C=C2\SC(=NCc3ccccc3)N(Cc3ccccc3)C2=O)cc1OC,0.8,1.1,21.5,71.9*,0.3
Cc1ccccc1N(C(=O)Cn1nnc(-c2cccs2)n1)C(C(=O)NCCC(C)C)c1ccco1 (stereo unspecified),0.2,1.2,83.9*,59.7*,0.4
CCN(CC)CCCNC(=O)CC1Oc2ccc(C)cc2NC1=O (stereo unspecified),0.9,0.9,6.2,2.1,1
O=C(c1ccc2snnc2c1)N1CCN(c2ccccc2)CC1,0.3,1.5,65.2*,100.0*,0
CC(C)n1nc(C(=O)Nc2nc3ccc(S(C)(=O)=O)cc3s2)c2ccccc2c1=O,0.8,1,20.7,-3.4,1
CCOC(=O)N1CCC(N2C(=O)c3ccccc3C2Nc2ccccc2C)CC1 (stereo unspecified),0.2,1.5,79.9*,64.7*,0.4
Cc1cc(NC(=O)COc2ccc3oc4ccccc4c3c2)no1,0.8,0.6,18.5,8.4,0.9
CCCC(=O)N(c1ccc(OCC)cc1)C1C=CS(=O)(=O)C1 (stereo unspecified),0.5,1,46.5,63.2*,0.4
CCOC(=O)CC1=NC(=O)CS1,1.1,0.9,-8.4,-8.3,1.1
C=CCc1cccc2cc(C(=O)NC)c(=O)oc12,1.4,1,-41.3,15.4,0.8
COc1cc(NC(=O)c2cccc(Cl)c2)c(OC)cc1NC(=O)CN1CCOCC1,0.9,1.5,13.7,-2.2,1
CSc1nc(-c2ccccc2)nn1C(=O)c1ccc(C)cc1,0.8,0.9,15.0,25.1,0.7
COc1ccc(S(=O)(=O)N2Cc3ccccc3CC2C(=O)Nc2ccc(O)cc2)cc1OC (stereo unspecified),0.1,1.5,91.3*,79.5*,0.2
SMILES,CYP2C9 activ,PLAP activator,CYP2C9 inh,CYP2C19 inhib,CYP2C19 act
O=C(CCNS(=O)(=O)c1cccc2nsnc12)NC1CCCc2ccccc21 (stereo unspecified),1.3,0.9,-33.9,31.7,0.7
COc1ccc(C2C(C(N)=O)=C(C)Nc3nc(-c4cccc(Cl)c4)nn32)cc1OC (stereo unspecified),0.6,0.9,40.6,56.0*,0.4
CCOc1cc(C)nc(NCCc2ccc(OC)c(OC)c2)n1,0.8,1.2,21.4,65.6*,0.3
O=C1CN(C(=O)CSc2nnnn2-c2ccc(Cl)cc2)c2ccccc2N1,1,0.8,-4.6,13.0,0.9
Cc1cccc(C2Nc3ccccc3C(=O)N2CCc2ccccc2)n1 (stereo unspecified),0.4,0.7,61.4*,61.4*,0.4
CCn1c(SCC(=O)NC2CCCCC2C)nnc1-c1ccc(OC)cc1 (stereo unspecified),0.3,1.5,67.8*,70.7*,0.3
